The supplement of paper PMC11172423
A number with no mark means an inactive call.

The compounds below were run on Madurella mycetomatis MM55 (assay: growth relative to untreated control; higher = less inhibition, active = 20 or less). Conditions: 25 µM.
Experimental: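 Hyphal fragments of M. mycetomatis MM55 or F. senegalensis CBS197.79 in RPMI 1640/MOPS were exposed to each MMV COVID Box or Global Health Priority Box compound at 100 or 25 µM for 7 days at 37 °C. Viability was read with MTS (490 nm, M. mycetomatis) or resazurin (600 nm, F. senegalensis), background-corrected with a medium-only control and expressed as % growth relative to the untreated growth control. Inhibition of more than 80% was taken as growth inhibition.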

Row | SMILES | growth
1 | O=S(=O)(NCC1(O)CCOc2ccccc21)c1ccccc1F (stereo not given) | 101%
2 | CCOC(=O)N1CCC(=C2c3ccc(Cl)cc3CCc3cccnc32)CC1 | 54.3%
3 | COc1ccc(-n2nc(C(N)=O)c3c2C(=O)N(c2ccc(N4CCCCC4=O)cc2)CC3)cc1 | 111%
4 | COc1cc2c3cc1Oc1c(OC)c(OC)cc4c1[C@@H](Cc1ccc(O)c(c1)Oc1ccc(cc1)C[C@@H]3N(C)CC2)N(C)CC4 | 88.9%
5 | CC(C)(C)Cn1c(N)nc2ccc(-c3[nH]c(C(C)(C)C)nc3-c3ccc(F)cc3)nc21 | 82.9%
6 | Cc1c(-c2ccc(-c3ccccc3F)cc2)nc2ccc(F)cc2c1C(=O)O | 115%
7 | CCN1CCN(Cc2ccc(Nc3ncc(F)c(-c4cc(F)c5nc(C)n(C(C)C)c5c4)n3)nc2)CC1 | 80.5%
8 | CCCCc1nc(Cl)c(CO)n1Cc1ccc(-c2ccccc2-c2nn[nH]n2)cc1 | 103%
9 | O=C(OI(OC(=O)C(F)(F)F)c1ccccc1)C(F)(F)F | 89.9%
10 | CCCCN(CCCC)CC(O)c1cc(Cl)cc2c1-c1ccc(Cl)cc1/C2=C/c1ccc(Cl)cc1 (stereo not given) | 107%
11 | CC(C)Nc1ncc2nc(Nc3cc(F)cc(Cl)c3)n(C3CCNCC3)c2n1 | 91.1%
12 | CN(C)CCOc1ccc2nc(-c3cccc(OCc4ccccc4)c3)[nH]c2c1C#N | 4.87% (active)
13 | Cc1noc(C2CN(C(=O)c3ccc(Nc4nccc(-c5ccc(Cl)cc5)n4)cc3)C2)n1 | 122%
14 | CS(=O)(=O)N1CCC(NC(=O)c2cc3ccc(C(F)(F)F)cc3[nH]2)CC1 | 101%
15 | CC[C@H](C)[C@H]1O[C@]2(CC[C@@H]1C)C[C@@H]1C[C@@H](C/C=C(\C)[C@@H](O[C@H]3C[C@H](OC)[C@@H](O[C@H]4C[C@H](OC)[C@@H](O)[C@H](C)O4)[C@H](C)O3)[C@@H](C)/C=C/C=C3\CO[C@@H]4[C@H](O)C(C)=C[C@@H](C(=O)O1)[C@]34O)O2 | 95.8%
16 | COc1ccc2nc3cc(Cl)ccc3c(Nc3cc(CN4CCCC4)c(O)c(CN4CCCC4)c3)c2n1 | 76.3%
17 | CC(C)OC(=O)[C@H](C)N[P@](=O)(OC[C@H]1O[C@@H](n2ccc(=O)[nH]c2=O)[C@](C)(F)[C@@H]1O)Oc1ccccc1 | 94.5%
18 | Cc1cc(OCCN2CCOCC2)nn1-c1ccc2ccccc2c1 | 85.8%
19 | Cc1ccc(-c2c3c(nc4sc(C(=O)Nc5ccc(F)cc5)c(N)c24)CCC3)cc1 | 110%
20 | CC[C@@H]([C@H](C)O)n1ncn(-c2ccc(N3CCN(c4ccc(OC[C@@H]5CO[C@@](Cn6cncn6)(c6ccc(F)cc6F)C5)cc4)CC3)cc2)c1=O | 6.56% (active)

Same assay, conditions: 100 µM

Row | SMILES | growth
21 | O=S(=O)(NCC1(O)CCOc2ccccc21)c1ccccc1F (stereo not given) | 102%
22 | CCOC(=O)N1CCC(=C2c3ccc(Cl)cc3CCc3cccnc32)CC1 | 6.05% (active)
23 | COc1ccc(-n2nc(C(N)=O)c3c2C(=O)N(c2ccc(N4CCCCC4=O)cc2)CC3)cc1 | 84.1%
24 | COc1cc2c3cc1Oc1c(OC)c(OC)cc4c1[C@@H](Cc1ccc(O)c(c1)Oc1ccc(cc1)C[C@@H]3N(C)CC2)N(C)CC4 | 5.99% (active)
25 | CC(C)(C)Cn1c(N)nc2ccc(-c3[nH]c(C(C)(C)C)nc3-c3ccc(F)cc3)nc21 | 3.85% (active)
26 | Cc1c(-c2ccc(-c3ccccc3F)cc2)nc2ccc(F)cc2c1C(=O)O | 83.3%
27 | CCN1CCN(Cc2ccc(Nc3ncc(F)c(-c4cc(F)c5nc(C)n(C(C)C)c5c4)n3)nc2)CC1 | 85.2%
28 | CCCCc1nc(Cl)c(CO)n1Cc1ccc(-c2ccccc2-c2nn[nH]n2)cc1 | 88.8%
29 | O=C(OI(OC(=O)C(F)(F)F)c1ccccc1)C(F)(F)F | 182%
30 | CCCCN(CCCC)CC(O)c1cc(Cl)cc2c1-c1ccc(Cl)cc1/C2=C/c1ccc(Cl)cc1 (stereo not given) | 87.9%
31 | CC(C)Nc1ncc2nc(Nc3cc(F)cc(Cl)c3)n(C3CCNCC3)c2n1 | 94.2%
32 | CN(C)CCOc1ccc2nc(-c3cccc(OCc4ccccc4)c3)[nH]c2c1C#N | 5.16% (active)
33 | Cc1noc(C2CN(C(=O)c3ccc(Nc4nccc(-c5ccc(Cl)cc5)n4)cc3)C2)n1 | 73.7%
34 | CS(=O)(=O)N1CCC(NC(=O)c2cc3ccc(C(F)(F)F)cc3[nH]2)CC1 | 109%
35 | CC[C@H](C)[C@H]1O[C@]2(CC[C@@H]1C)C[C@@H]1C[C@@H](C/C=C(\C)[C@@H](O[C@H]3C[C@H](OC)[C@@H](O[C@H]4C[C@H](OC)[C@@H](O)[C@H](C)O4)[C@H](C)O3)[C@@H](C)/C=C/C=C3\CO[C@@H]4[C@H](O)C(C)=C[C@@H](C(=O)O1)[C@]34O)O2 | 112%
36 | COc1ccc2nc3cc(Cl)ccc3c(Nc3cc(CN4CCCC4)c(O)c(CN4CCCC4)c3)c2n1 | 40%
37 | CC(C)OC(=O)[C@H](C)N[P@](=O)(OC[C@H]1O[C@@H](n2ccc(=O)[nH]c2=O)[C@](C)(F)[C@@H]1O)Oc1ccccc1 | 85.7%
38 | Cc1cc(OCCN2CCOCC2)nn1-c1ccc2ccccc2c1 | 65%
39 | Cc1ccc(-c2c3c(nc4sc(C(=O)Nc5ccc(F)cc5)c(N)c24)CCC3)cc1 | 122%
40 | CC[C@@H]([C@H](C)O)n1ncn(-c2ccc(N3CCN(c4ccc(OC[C@@H]5CO[C@@](Cn6cncn6)(c6ccc(F)cc6F)C5)cc4)CC3)cc2)c1=O | 9.91% (active)
